Bioassay records (PubChem)
FBW7 activator = activators of human E3 ligase FBW7; AlphaScreen FBW7–phospho-cyclin E peptide binding, activator screen; AID 1259310; normalized activity (activation), % at 26.1 µM; 0.13% of 650,000 active; in the data active = normalized activity above about 1.9%;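 note: purified mutant Fbw7 with reduced substrate affinity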
Target sequence (Q969H0 whole entry, looked up): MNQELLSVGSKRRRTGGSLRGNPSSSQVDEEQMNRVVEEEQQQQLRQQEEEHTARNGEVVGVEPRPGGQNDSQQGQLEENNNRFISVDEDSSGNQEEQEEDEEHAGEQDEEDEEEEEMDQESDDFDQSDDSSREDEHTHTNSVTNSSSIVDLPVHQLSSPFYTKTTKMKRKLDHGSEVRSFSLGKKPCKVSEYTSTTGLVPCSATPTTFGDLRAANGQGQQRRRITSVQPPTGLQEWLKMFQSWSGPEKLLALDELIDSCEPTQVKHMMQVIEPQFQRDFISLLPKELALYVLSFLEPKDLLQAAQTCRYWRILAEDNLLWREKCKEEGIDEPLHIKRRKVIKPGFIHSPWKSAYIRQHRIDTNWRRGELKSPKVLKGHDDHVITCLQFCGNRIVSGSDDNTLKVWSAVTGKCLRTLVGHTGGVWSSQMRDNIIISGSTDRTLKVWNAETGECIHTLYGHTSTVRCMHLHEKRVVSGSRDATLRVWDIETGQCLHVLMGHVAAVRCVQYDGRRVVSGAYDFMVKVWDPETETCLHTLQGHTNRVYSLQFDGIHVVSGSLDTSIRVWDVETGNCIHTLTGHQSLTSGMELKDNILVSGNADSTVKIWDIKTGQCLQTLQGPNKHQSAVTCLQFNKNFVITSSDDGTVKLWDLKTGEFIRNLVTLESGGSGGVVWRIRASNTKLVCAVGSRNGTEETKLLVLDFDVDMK
TEAD-YAP block = TEAD-YAP interaction inhibition; HEK-TIYL cells, TEAD-Gal4/YAP UAS-luciferase luminescence; inhibition, % at 9.12 µM; 1.4% of 640,000 active; AID 1259422; in the data active = inhibition above about 32%;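 note: 0% = median of test compound wells and 100% = reference inhibitor wells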
GPR151 activ = human GPR151 activation; PathHunter beta-arrestin GPR151 cells, luminescence; activation, % at 11.2 µM; Q8TDV0; 1% of 650,000 active; in the data active = activation above about 4.9%;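 note: 0% = median of compound wells and 100% = cells with positive control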
MITF inh = blocks human microphthalmia-associated transcription factor; O75030; AlphaScreen MITF homodimerization, bead proximity signal; inhibition, % at 2.6 µM; 0.91% of 650,000 active; AID 1259374; in the data active = inhibition above about 50%;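 note: 0% = vehicle wells with protein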
GPR151 confirm = confirmation of human GPR151 activators; shares compounds with GPR151 activ; GPR151 PathHunter beta-arrestin cells, luminescence, 90 min; % of EA-reagent control over plate median; activation, % at 11.2 µM; 6,700 tested, under 10 active; AID 1508609;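 active = mean percent activation across replicates above the confirmation screen cutoff of 4.91%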
GPR119 counter = activates human GPR119 in a GPR151 counter-screen | shares compounds with GPR151 activ | GPR119 PathHunter beta-arrestin cells, luminescence, 90 min; 0 = compound-well median, 100 = enzyme-acceptor control | activation, % at 11.2 µM | 0.3% of 6,700 active;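 active = mean percent activation in the counterscreen above 29.09%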;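 note: counterscreen on off-target GPR119 to flag nonselective hits from the GPR151 activator screen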
An asterisk follows results filed as active; · = no result given. Sampled rows, rich in hits. Any-hit rate of the full collection: about 3.5%.

SMILES	FBW7 activator	TEAD-YAP block	GPR151 activ	MITF inh	GPR151 confirm	GPR119 counter
CCN(CC)c1ccc2cc(C(N)=O)/c(=N/NC(=O)c3ccc(C)cc3)oc2c1	0	-4	-1	20	·	·
C=CCNC(=O)c1sc(=S)n(CCc2ccccc2)c1N	0	-34	5.2*	9	0	1
O=C1C(=O)N(CCN2CCOCC2)C(c2cccnc2)/C1=C(/O)c1ccc(S(=O)(=O)N2CCOCC2)cc1 (stereo not drawn)	0	3	6.5*	14	1	3
COc1cc(S(=O)(=O)N2CC(C)OC(C)C2)ccc1Br (stereo not drawn)	0	-4	-1	3	·	·
OCCNc1ncnc2scc(-c3ccccc3)c12	1	19	0	20	·	·
Cc1ccc(NC(=O)c2snc3c(=O)[nH]cnc23)c(C)c1	0	-8	0	-5	·	·
NC(=O)CSc1nnc2n(Cc3ccccc3)c3ccccc3n12	0	-7	6.1*	-3	1	-3
CCCCc1ccc(NS(=O)(=O)c2ccc(OCC(=O)OC)cc2)cc1	0	-8	5.2*	-9	0	3
CNS(=O)(=O)c1ccc(NC(=O)/C=C/c2ccco2)cc1	0	-9	0	-3	·	·
COc1ccc(C2C(C#N)=C(N)N(c3ccc(Cl)cc3)C3=C2C(=O)CCC3)cc1 (stereo not drawn)	0	-2	1	8	·	·
Cc1ccccc1C(=O)NNC(=O)C(c1ccccc1)c1ccccc1	0	-2	1	10	·	·
CCOc1cc(C2C(C(=O)N3CCCCC3)=C(C)NC3=C2C(=O)CCC3)cc(Br)c1OC (stereo not drawn)	0	12	4.9*	5	0	6
CCn1c(SCC(=O)Nc2cc(OC)cc(OC)c2)nnc1-c1cccs1	1	18	5.5*	-1	0	0
CC1CN(C(=O)c2cc(C(C)C)n(-c3nc4ccccc4s3)n2)CC(C)O1 (stereo not drawn)	0	8	5.7*	5	1	-9
O=C(c1ccc2ccccc2n1)N1CCOCC1	0	7	5.4*	7	0	-5
O=C(Nc1ccc(N2CCOCC2)cc1)C1CC(=O)N(Cc2ccccc2)C1 (stereo not drawn)	0	9	7.6*	1	0	-1
CC1CCN(C(=O)CSc2nc3[nH]ncc3c(=O)[nH]2)CC1	0	-5	7.7*	0	1	10
COc1ccc(-c2cc(C(=O)N(C)Cc3ccccc3)on2)cc1OC	0	-10	5.9*	-5	0	0
CCCCSc1nnc2c(n1)OC(C)(C)Nc1ccccc1-2	0	4	5.1*	9	0	3
O=S(=O)(c1cccc(Cl)c1)N1CCC(c2nc3ccccc3[nH]2)CC1	0	18	0	-8	·	·
O=S(=O)(O)c1cc(O)c2cc(Nc3ccccc3)ccc2c1	0	12	1	44	·	·
Cc1ccc(NC(=O)NCc2noc3ccccc23)nc1	0	4	-1	4	·	·
CN1CCN(c2ccc(-c3nc(NCc4ccccc4)c4ncn(-c5ccsc5)c4n3)cc2)CC1	0	4	0	5	·	·
CCCCc1ccc(-c2nc(Nc3ccccc3Cl)c3ccccc3n2)cc1	0	-1	0	-7	·	·
CC1CN(C(=O)CCC(=O)NC2CCCC2)c2ccccc2O1 (stereo not drawn)	0	-6	5.1*	5	0	-2
SMILES	FBW7 activator	TEAD-YAP block	GPR151 activ	MITF inh	GPR151 confirm	GPR119 counter
CCCC(=O)Nc1nn2c(CC(C)C)nnc2s1	0	-5	7.1*	-2	1	1
O=C(NCc1nc2ccccc2[nH]1)c1ccc2nc(Nc3ccc4ncccc4c3)sc2c1	0	-22	6.3*	5	1	-3
Cc1cc(NCc2ccccc2)nc(N2CCc3ccccc3C2)n1	0	-15	5	13	·	·
OCCC1CN(Cc2ccccc2C(F)(F)F)CCN1C1CCCC1 (stereo not drawn)	0	2	2	0	·	·
CC(NC(=O)c1cnc2scc(C(C)(C)C)n2c1=O)c1ccccc1 (stereo not drawn)	0	4	7.4*	-2	1	6
CCOC(=O)c1ccccc1NC(=O)Nc1ccc(F)cc1	0	-1	7.5*	-5	0	4
CC(C)(C)NC(=O)CN(Cc1ccccc1)S(=O)(=O)c1ccc(F)cc1	0	12	5.3*	0	0	-2
Cn1c2ccccc2c2cnn(CC(=O)NCc3ccccc3Cl)c(=O)c21	0	2	1	-5	·	·
COc1ccc(C(/C=C2\N(C)c3ccccc3C2(C)C)C[N+](=O)[O-])cc1 (stereo not drawn)	0	16	1	11	·	·
Cc1ccc(-n2c(CNS(C)(=O)=O)nnc2SCc2ccc(F)cc2)cc1	0	15	4.9*	13	1	-1
CNC(=O)c1cc2c(=O)n3cccc(C)c3nc2n(C)c1=N	1	13	-2	18	·	·
O=S(=O)(NCc1cccs1)c1ccc(-n2cccn2)cc1	0	0	1	0	·	·
O=C(COc1ccccc1)Nc1ccccc1NC(=O)COc1ccccc1	0	14	5.8*	-3	0	5
Fc1ccc(NC(=S)N2CCC3(CC2)OCCO3)c(F)c1	0	-18	1	-3	·	·
CCN1CCN(C2CCN(Cc3cc(OC)c(OC)c(OC)c3)CC2)CC1	0	-3	-1	49	·	·
Cc1nc(N2CCOCC2)c2c(C)c(C(=O)Nc3cccc(C(F)(F)F)c3)sc2n1	0	6	5.8*	-5	-1	-14
CCOc1ccccc1Nc1nnc(C(C)(C)C)c(=O)[nH]1	0	-2	2	-6	·	·
CCCCN1/C(=C/c2cccc[n+]2C)Sc2cc(NC(C)=O)ccc21	0	6	1	26	·	·
COc1ccc(OC)c(CN2CCN(Cc3ccc(OC)c(OC)c3OC)CC2)c1	0	-5	-1	32	·	·
O=[N+]([O-])c1cccc(CN2CCCCCC2)c1	0	1	0	4	·	·
CCc1nc2sc(C(c3cccc(OC)c3)N3CCC(C(N)=O)CC3)c(O)n2n1 (stereo not drawn)	0	-2	5.8*	6	-1	-4
O=S(=O)(Nc1ccc2c(c1)OCO2)c1ccc(Oc2ccc(Br)cc2)cc1	0	-22	2	7	·	·
CCc1[nH]n2c(=O)c(Cl)c(C)nc2c1-c1cccs1	0	8	7.3*	2	0	7
